Screening data as filed in PubChem.
Most compounds without a hit are left out; they make up all but 2.4% or so of the library.
TNF necrop inh: inhibitors of TNF-alpha triggered necroptosis, primary screen, cell-based, Jurkat FADD-/-, single concentration; Jurkat FADD-/- TNF necroptosis rescue, ATP luminescence, 24 h; 0 = TNF only, 100 = no-TNF cells; activation (protection from cell death), % at 10 µM; 0.068% of 220,000 active; AID 463075, 2010;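 active = activation, meaning protection from cell death, of at least 50% relative to plate controls; inactive = activation below 50%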;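 also: necroptosis triggered by 40 ng/mL TNF-alpha added together with compound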
PERK inh: block of dimerizer-induced PERK translation repression, primary screen, PERK inhibitor project, CHO PERK-DD cells, SEAP luminescence, HTS. Eukaryotic translation initiation factor 2-alpha kinase 3 (Homo sapiens), Q9NZJ5. CHO PERK-DD fusion, SEAP luminescence translation reporter. inhibition, % at 5.6 µM. 0.17% of 220,000 active. AID 1416, 2008;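 active = inhibition above the mean inhibition of all tested compounds plus 3 SD, set separately per screening campaign, cut at about 2.9% in these data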;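 also: PERK kinase domain activated by AP20187 dimerizer at 100 nM; 0% = DMSO with dimerizer and 100% = rapamycin at 8.4 µM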
Redox H2O2 prof: compounds producing H2O2 with reducing agent – biochemical, NIH compound library profiling, artefact control for MLSCN library redox annotation, primary screen. DTT-dependent redox cycling H2O2, phenol red/HRP absorbance; 100% = 100 µM peroxide control, 0% = buffer. activation, % at 10 µM. 0.03% of 200,000 active;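 active = activation of at least 50% relative to the plate's high and low controls in the primary single-dose screen; inactive = activation below 50%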;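 also: compound incubated with DTT at 0.8 mM final as the reducing agent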
PKD1 kinase inh: inhibitors of human PKD1 kinase, biochemical, fluorescence polarization. Serine/threonine-protein kinase D1 (Homo sapiens), Q15139. PKD1 kinase fluorescence polarization assay. inhibition, % (no concentration beside the values). 0.056% of 200,000 active. AID 797, 2007; in the data active = inhibition above about 50%
Target sequence (Q15139 whole entry, looked up): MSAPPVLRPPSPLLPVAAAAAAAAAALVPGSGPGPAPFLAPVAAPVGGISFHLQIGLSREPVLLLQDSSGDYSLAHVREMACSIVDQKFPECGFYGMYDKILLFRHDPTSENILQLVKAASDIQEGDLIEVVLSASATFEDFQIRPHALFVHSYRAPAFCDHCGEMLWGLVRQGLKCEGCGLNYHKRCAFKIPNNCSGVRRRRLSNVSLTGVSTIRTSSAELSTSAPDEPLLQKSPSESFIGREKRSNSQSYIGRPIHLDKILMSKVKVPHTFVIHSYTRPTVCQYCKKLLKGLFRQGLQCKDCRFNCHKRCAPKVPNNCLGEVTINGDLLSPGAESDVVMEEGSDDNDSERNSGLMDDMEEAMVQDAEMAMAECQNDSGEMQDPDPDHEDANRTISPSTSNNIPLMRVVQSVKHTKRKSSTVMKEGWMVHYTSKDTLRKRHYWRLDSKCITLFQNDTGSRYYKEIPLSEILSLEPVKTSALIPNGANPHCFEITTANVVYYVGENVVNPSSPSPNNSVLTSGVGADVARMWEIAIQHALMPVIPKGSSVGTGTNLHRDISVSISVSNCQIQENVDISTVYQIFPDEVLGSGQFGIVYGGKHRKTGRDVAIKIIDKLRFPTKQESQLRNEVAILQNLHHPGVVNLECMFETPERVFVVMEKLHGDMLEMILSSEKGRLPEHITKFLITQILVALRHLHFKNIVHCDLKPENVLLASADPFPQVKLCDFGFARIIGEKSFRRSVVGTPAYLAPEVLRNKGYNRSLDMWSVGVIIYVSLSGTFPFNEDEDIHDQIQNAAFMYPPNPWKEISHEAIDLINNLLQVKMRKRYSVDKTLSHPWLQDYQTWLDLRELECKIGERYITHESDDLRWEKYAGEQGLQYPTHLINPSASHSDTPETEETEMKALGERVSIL
L929 necroptosis: inhibitors of zVAD-triggered necroptosis, primary screen, L929 cells; viability rescue, % at 10 µM; L929 zVAD necroptosis rescue, ATP luminescence, 24 h; with zVAD 60 µM; AID 1377, 2008; 0.38% of 220,000 active;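 active = activation, scaled between plate controls, above about 75%, limit read from the data; inactive = activation under that limit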;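 also: 0% = zVAD with DMSO and 100% = DMSO alone without zVAD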
WT yeast gro inh: growth inhibition of WT strain, primary screen, mitochondrial fusion inhibitor project, WT and mutant strains, chemical genetic | 2.1% of 190,000 active | AID 1362, 2008 | inhibition, % at 10 µM | mitochondrial fusion phenotypic screen; in the data active = inhibition above about 58%; tested in S. cerevisiae
zVAD death conf: inhibitors of zVAD-triggered necroptosis in L929, confirmation, L929 cells, duplicate runs | shares compounds with L929 necroptosis | L929 zVAD-induced necroptosis rescue, ATP luminescence, 24 h | activation (protection from necroptosis), % at 10 µM | 16% of 760 active | AID 463117, 2010;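 active = mean protection from necroptosis of at least 50% over duplicate tests; inactive = mean protection below 50%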;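 also: 0% = cells with zVAD alone and 100% = vehicle cells without zVAD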
* = called active by the depositor; · = not tested or not shown; ! = repeats disagree.

SMILES	TNF necrop inh	PERK inh	Redox H2O2 prof	PKD1 kinase inh	L929 necroptosis	WT yeast gro inh	zVAD death conf
Cc1c(Cl)cccc1NC(=O)Nc1cc(C(C)(C)C)nn1C	10	-1	·	·	81*	·	31
COc1cc(/C=N/Nc2nc3ccccc3[nH]2)ccc1O	36	0	1	9	79*	6	47
COc1ccc(N2C3=C(CC4=C2CC(C)(C)CC4=O)C(=O)CC(C)(C)C3)cc1	2	1	3	-9	95*	-6	40
Oc1ccc(/C=N/Nc2ncc(Br)cn2)c(O)c1	31	0	0	1	92*	31	3
O=[N+]([O-])/C(C=Nc1ccccc1O)=C\Nc1ccccc1O	0	0	·	·	87*	·	31
CCC(=O)Nc1nc2ccc3nc(C)sc3c2s1	0	0	-1	-28	84*	10	31
CC(C)C1C(c2ccccc2)N(C)C(c2ccccc2)CC1(O)c1ccccc1 (stereo not drawn)	1	0	0	-4	2	63	·
CS(=O)(=O)c1ccc(C(=O)NC2CCCc3ccccc32)cc1 (stereo not drawn)	1	-1	-2	-5	1	0	·
COc1ccc(CCNC(=S)NC2CCN(Cc3ccccc3)CC2)cc1	-1	1	0	3	0	-1	·
COc1cc(/C=N/Nc2nc3ccccc3[nH]c2=O)ccc1O	-3	0	-2	0	78*	0	15
Cc1ccc(C)c(C2=NNC(=NCc3ccccc3)SC2)c1	95*	1	-1	2	77*	13	25
COC(=O)C1=C(C)NC(=S)N(C(C)=O)C1c1ccc(OC)c(OC)c1 (stereo not drawn)	1	0	0	5	0	-6	·
O=C(NCCN1C(=O)C2C3C=CC(C3)C2C1=O)Nc1ccc(Br)cc1 (stereo not drawn)	1	1	0	7	76*	-2	2
COc1ccc(-c2cnc(N)nc2-c2ccc(OC)cc2O)cc1	1	-1	0	-3	92*	-9	8
COc1ccc(N2CCN(Cc3nc(-c4ccccc4)no3)CC2)cc1	1	1	0	1	10	8	·
COc1ccc(NC(=O)Nc2ccc(Br)cn2)cc1	9	1	0	-2	79*	15	10
Cc1ccc2c(c1)N(C(=O)NC1CCCCC1)C(C)(C)CC2C (stereo not drawn)	16	2	0	-8	82*	1	81*
C/C(=N/NC(N)=S)c1ccc(Br)s1	-3	1	0	-1	-2	-3	·
Nc1ccccc1C(=O)Nc1nccs1	9	2	-2	-3	91*	-5	11
COc1ccccc1NC(=S)N(CCCN1CCOCC1)Cc1cccs1	2	0	-1	-2	5	15	·
Cc1cccc(N=c2oc3cc(O)ccc3cc2C(N)=O)c1	-4	0	3	6	83*	12	20
Cc1cccc(CSc2nnc(-c3ccco3)o2)c1	16	0	0	-3	0	33	·
COc1ccc(CN(CC2CCC(C(=O)O)CC2)C(=S)Nc2ccc(C)c(Cl)c2)cc1 (stereo not drawn)	1	-1	-1	-1	0	24	·
O=C(Cc1ccc(F)cc1)Nc1cccc(-c2ccc3nncn3n2)c1	5	1	9	-7	89*	-6	3
O=C(NCCCn1ccnc1)c1ccc(S(=O)(=O)N2CCOCC2)cc1	0	1	1	1	1	-4	·
SMILES	TNF necrop inh	PERK inh	Redox H2O2 prof	PKD1 kinase inh	L929 necroptosis	WT yeast gro inh	zVAD death conf
O=C(Nc1ccc(-c2csc(Nc3ccc(Cl)cc3)n2)cc1)c1cccc(C(F)(F)F)c1	8	·	·	·	82*	·	39
CCC(=O)Nc1ccc(C(=O)CSc2nc3ccc(C)cc3[nH]2)cc1	3	0	0	15	76*	-1	39
CCOc1ccc(C(C)=O)cc1CN1C(=O)C(=O)N(CC)C1=O	1	1	-3	-7	0	0	·
COc1cc(OC)c(OC)cc1CN(C)C(c1ccccc1)c1nnnn1-c1ccccc1C (stereo not drawn)	-1	-1	-7	19	0	24	·
COc1cc(/C=C/C(=O)c2ccc(NS(=O)(=O)c3ccc(C)cc3)cc2)cc(OC)c1O	1	-1	1	0	103*	7	6
Cc1ccnc(NC(=O)Nc2cccc(F)c2)c1	7	0	0	4	92*	-11	32
N=c1nc(N)nc2n1NC(c1ccc(F)cc1)=CS2	20	1	1	-6	81*	12	40
Cc1ccc(NC(=O)Nc2ccc(Cl)cn2)cc1	3	2	0	3	83*	15	1
Cc1cc(/C=N/N2CCN(C)CC2)c(C)n1-c1ccc(Cl)cc1	-11	-1	·	·	0	·	·
COc1ccc(C(=O)OCC(=O)NC(=O)NC2CCCC2)c(O)c1	1	-1	-1	-2	77*	9	10
O=C(Nc1nccs1)c1ccc(NC(=O)c2ccco2)cc1	21	0	0	-4	84*	2	48
COc1cccc(NC(=O)Nc2cc(Cl)ccc2C)c1	2	1	-2	-1	77*	19	0
O=C(CSC1=NC2(CCCCC2)N=C1c1ccccc1)Nc1ccc2c(c1)OCCO2	6	-1	0	-5	·	24	·
CCOc1ccc(/C=C\C(C)=N\O)cc1	8	2	-1	-18	99*	0	31
COc1ccccc1C(=O)NNC(=O)c1sccc1-n1cccc1	1	0	-1	-4	3	-13	·
O=C(NCCN1CCCC1)c1ccc2c(=O)n(CCc3ccccc3)c(=O)[nH]c2c1	-2	0	-2	-3	91*	-9	6
COc1ccccc1NS(=O)(=O)c1cccc(C(=O)N/N=C(\C)c2ccc(-n3ccnc3)cc2)c1	2	0	0	-2	76*	-2	38
O=C1c2cccc(OCC(=O)N3N=C(c4cccs4)CC3c3ccc(F)cc3)c2CCN1Cc1cccnc1 (stereo not drawn)	-1	-1	0	-6	-1	43	·
Nc1ccc(CSc2ccc(Cl)cc2)cc1	-7	0	-1	1	-1	33	·
CCOC(=O)c1c(CN2CCOCC2)n(-c2ccccc2)c2cc(Br)c(O)cc12	-3	0	2	-6	0	15	·
CC(C)(C)c1cc(NC(=O)Nc2ccc(Br)cc2Cl)no1	2	0	0	-5	76*	8	2
N=C1/C(=C\c2ccc(OCc3ccccc3)cc2)C(=O)N=C2SC(N3CCCC3)=NN12	2	2	1	-7	1	12	·
